CYP2C9 activ: human CYP2C9 activators, primary screen, biochemical, luminescence; Cytochrome P450 2C9 (Homo sapiens), P11712; recombinant CYP2C9, luciferin-H conversion; active compounds read high; factor 1 = untreated enzyme, 0 = blocked; activation factor at 5 µM; hit rate 1.4% among 96,000; AID 1024, 2008;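 active means activation factor of 2 or more for CYP2C9 at a 5 µM dose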;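 further: 0 = sulfaphenazole-blocked wells and 1 = vehicle-only wells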
CYP2C19 act: human CYP2C19 activators, primary screen, biochemical, luminescence; recombinant CYP2C19, luciferin-H EGE luminescence; active compounds read high; 0 = fully inhibited enzyme, 1 = untreated enzyme; Cytochrome P450 2C19 (Homo sapiens), P33261; AID 1025, 2008; activation factor at 5 µM; 96,000 tested, under 10 active;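 active means activation factor of at least 2 at 5 µM in the primary screen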;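 further: 0 = wells with 2.5 mM tranylcypromine and 1 = vehicle-only wells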
Target sequence (P33261 whole entry, looked up): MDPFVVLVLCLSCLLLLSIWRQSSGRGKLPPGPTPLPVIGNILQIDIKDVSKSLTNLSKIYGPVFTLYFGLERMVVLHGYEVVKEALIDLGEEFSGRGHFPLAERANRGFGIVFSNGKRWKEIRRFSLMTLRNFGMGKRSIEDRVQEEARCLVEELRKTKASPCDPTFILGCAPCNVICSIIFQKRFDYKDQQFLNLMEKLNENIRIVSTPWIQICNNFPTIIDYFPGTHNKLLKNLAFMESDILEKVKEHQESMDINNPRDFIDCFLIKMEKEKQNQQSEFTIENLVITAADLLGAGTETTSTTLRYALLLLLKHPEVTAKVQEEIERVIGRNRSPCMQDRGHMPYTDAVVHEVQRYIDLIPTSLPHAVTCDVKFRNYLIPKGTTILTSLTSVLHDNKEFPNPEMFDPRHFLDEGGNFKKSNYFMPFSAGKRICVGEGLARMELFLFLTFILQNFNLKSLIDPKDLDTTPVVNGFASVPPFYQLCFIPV
CYP2C9 inhib: blockers of cytochrome P450 2C9 activity – biochemical, luminescence, ADME assay, primary screen | CYP2C9 Supersomes, luciferin-H conversion | inhibition, % at 5 µM | hit rate 20% among 96,000 | AID 777, 2007;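 active means blocking of liver enzyme CYP2C9 beyond about 50% at 5 µM, limit read from the data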
PTK2B oligo ant: antagonists of Pyk2 self-association, primary screen, Q293 cells, FERM NanoBiT luminescence, HTS | active compounds read low | z-score (the deposit names both 25 µM and 10 µM) | hit rate 0.83% among 99,000 | AID 1347419, 2020;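 active means Z-score of -3 or lower, scaled per plate to the spread of control and sample wells; inactive means z-score above -3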;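 further: negative z-score means lost luminescence so less FERM oligomerization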
CYP2C19 inh: blockers of cytochrome P450 2C19 activity – biochemical, luminescence, ADME assay, primary screen. P33261. CYP2C19 Supersomes, luciferin-H EGE luminescence, 30 min. inhibition, % at 5 µM. hit rate 21% among 96,000;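 active means CYP2C19 inhibition above a set limit at 5 µM in the primary screen, cut at about 50% in these data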;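 further: plate controls were negative control wells for no effect and 2.5 mM tranylcypromine positive control for full effect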
An asterisk follows results filed as active; · = no result shown. In the library only some 28% were active in any assay of this set; here they are far more common.

SMILES	CYP2C9 activ	CYP2C19 act	CYP2C9 inhib	PTK2B oligo ant	CYP2C19 inh
CC1=CC(C)=Nc2ccccc2N1	0.9	0.9	12.5	-0.61	13.7
CCOC(=O)c1c(N)n[nH]c1-c1ccc(OC)cc1	1.1	0.8	-14.0	-0.2	18.1
O=C(Nc1ccccc1C(=O)NCc1ccccc1)c1ccco1	0.3	0.5	73.9*	0.06	53.9*
COc1ccc(OC)c(NC(=O)c2ccc(NS(C)(=O)=O)cc2)c1	1.4	0.8	-42.5	0.43	17.9
Cc1ccc(-n2nnnc2-c2cnc3ccc(Cl)cc3c2-c2ccccc2)cc1	0.6	0.7	39.9	-0.77	26.9
COc1ccc(-c2cc(C(=O)NCCN3CCOCC3)c3ccccc3n2)cc1	0.5	0.8	52.0*	0.15	24.0
CCc1nnc(NC(=O)C2CCCN2S(=O)(=O)c2ccc(F)cc2)s1 (stereo not drawn)	0.1	0.2	86.2*	2.33	76.1*
COCCCNc1nc2c(c(=O)[nH]c(=O)n2C)n1CCCc1ccccc1	0.6	0.3	39.3	-0.22	70.2*
N#CC(C#N)=C1NC2(CCCC2)Cc2ccccc21	·	·	·	0.35	·
CNC(=O)c1sccc1S(=O)(=O)Cc1c(Cl)cccc1Cl	0.5	0.1	53.7*	0.41	87.3*
COc1ccc(Cn2nnnc2C(c2ccc(N(C)C)cc2)N2CCC(C)CC2)cc1 (stereo not drawn)	0.5	0.4	52.5*	-0.42	57.5*
CCOC(=O)Cc1csc(NC(=O)CSc2nnc(-n3nc(C)cc3C)c3ccccc23)n1	0.1	0.2	92.0*	0.5	79.2*
O=C(CCCCCN1C(=O)CCC1=O)Nc1ccc(Cl)c(C(F)(F)F)c1	0.7	0.3	30.4	0.13	69.4*
COc1cccc(C2C(C(=O)Nc3cccnc3)=C(C)Nc3nnnn32)c1OC (stereo not drawn)	1	1	2.5	-0.16	0.1
CCCCNC(=O)OCCNC(=O)NC	1	1	4.8	1.02	3.1
O=C(CN1C(=O)CNC1=O)Nc1cccc(C(F)(F)F)c1	1	1	-3.1	-0.44	-3.1
O=C(NC1CCS(=O)(=O)C1)C12CC3CC(CC(C3)C1)C2 (stereo not drawn)	1.1	1	-5.4	-0.37	0.0
O=C(Nc1ccc(F)cc1)N1CCN2C(=O)c3ccccc3C12c1ccccc1 (stereo not drawn)	0.5	0.5	49.8	-0.36	51.3*
CC(=O)N1CCc2cc(S(=O)(=O)N3CCc4ccccc4C3)ccc21	1.2	1.1	-17.6	0.41	-7.1
Nc1cc(C(=O)N2CCCC2)cc(C(=O)N2CCCC2)c1	1	1	-2.9	0.13	0.2
CCN(Cc1ccccc1)C(=O)Cn1cc2c(n1)CCCC2	1	0.8	0.6	·	22.8
CC(c1ccccc1)n1cc(C(=O)NCc2ccncc2)nn1 (stereo not drawn)	0.2	0.7	80.7*	0.4	30.6
O=C(NCc1ccccc1)C(c1ccccc1)N(Cc1cccs1)C(=O)c1cnccn1 (stereo not drawn)	0.7	0.4	25.4	-1.85	62.3*
CCOC(=O)C1CCCn2c1nc1sc3c(c1c2=O)CCCC3 (stereo not drawn)	0.2	0.3	77.0*	0.69	65.7*
COc1cccc(C(=O)Nc2c(C(N)=O)oc3ccccc23)c1	3.3*	0.9	-233.6	·	6.1
SMILES	CYP2C9 activ	CYP2C19 act	CYP2C9 inhib	PTK2B oligo ant	CYP2C19 inh
COc1ccc(CCc2nc(C)ccc2O)cc1	0.3	0.2	65.7*	0.31	82.7*
COc1ccc(CNCCC(c2ccccc2)c2ccc3c(c2)OCO3)cc1 (stereo not drawn)	0.9	0.2	5.6	0.22	78.9*
Cn1c(SCc2nc3ccccc3[nH]2)nnc1-c1cccs1	0.8	0.2	19.7	-0.25	77.6*
Cc1ccc(CC(=O)NCc2ccc3c(c2)OCO3)cc1	0.5	0.7	47.6	0.1	33.7
Cc1cc(C(=O)Nc2ccc3c(c2)OCO3)cs1	0.5	0.3	47.9	1.54	70.0*
O=C(Nc1ccc2c(c1)OCO2)C1CCCCN1S(=O)(=O)c1ccccc1 (stereo not drawn)	0.4	0	64.4*	-0.71	98.3*
O=C1c2ccccc2NC(c2ccccc2)N1Cc1ccco1 (stereo not drawn)	0.4	0.7	59.5*	-0.68	34.5
COC(=O)CN1C(=O)C2(C(C#N)=C(N)Oc3cc(C)oc(=O)c32)c2ccccc21 (stereo not drawn)	0.8	0.8	22.5	-0.45	18.7
CCCCOC(=O)Nc1cccc(C(C)=O)c1	0.7	0.7	25.1	-0.14	34.1
C/C(=N/NC(=O)c1cccs1)c1ccc(NC(=O)COc2ccc(Cl)cc2)cc1	1	1.1	-1.7	2.2	-6.8
Cc1ccc(C(C(=O)NC2CCCC2)N2CCc3ccccc32)cc1 (stereo not drawn)	0.9	0.9	12.8	·	5.2
CCn1cc(CNC(=O)CCSc2nc(-c3ccco3)cc(C(F)(F)F)n2)cn1	0.8	0.8	19.1	·	24.3
CCN(CC(=O)NC)S(=O)(=O)c1ccc(C)cc1	1.3	0.8	-30.4	-0.15	21.4
CCOc1ccc(CCNC(=O)C2CCC(=O)N2C2CCCCC2)cc1OCC (stereo not drawn)	0.8	0.4	19.6	-0.23	64.1*
CCOc1ccc(NC(=O)CSc2nnc(CCNC(=O)c3ccc(OC)cc3)n2C)cc1	0.4	0.7	56.7*	0.92	32.6
Cc1nc2sc(C(c3ccc(Cl)cc3)N3CC(C)OC(C)C3)c(O)n2n1 (stereo not drawn)	1	0.8	-4.2	0.02	20.3
COc1cc(Cc2nc3ccc(S(=O)(=O)N4CCOCC4)cc3[nH]2)cc(OC)c1OC	0.9	0.9	6.8	2.79	5.3
CC(C)C1C(C#N)=C(N)Oc2n[nH]c(-c3ccc4ccccc4c3)c21 (stereo not drawn)	0.8	0.9	23.2	-2.17	6.4
Cc1cccc(-c2c3c(=O)n(C)c(=O)n(C)c3cn2C(C)C)c1	0.4	0.8	57.0*	0.24	21.9
CC(C)c1ccc(N(CC(=O)NCCSC(C)(C)C)S(C)(=O)=O)cc1	0.6	0.4	37.5	0.86	61.4*
CN1C(=O)C2(C(C#N)=C(N)Oc3n[nH]c(-c4ccc(Cl)cc4)c32)c2ccccc21 (stereo not drawn)	0.7	0.7	29.8	-3.05*	28.8
Cc1cccc(C)c1N(CC(=O)N/N=C/c1cc(Br)c(C)o1)S(C)(=O)=O	·	·	·	0.39	·
O=C(CN1C(=O)NC2(CCc3ccccc32)C1=O)Nc1ccc(N2CCOCC2)cc1 (stereo not drawn)	1	1	4.2	-0.57	-2.4
N#CCSc1nc2c(sc(=S)n2Cc2ccco2)c(=O)n1-c1ccc(F)cc1	0.3	0.4	71.4*	-1.39	63.7*
CCOC(=O)C1=C(CSc2nc(-c3ccncc3)ccc2C#N)OC(N)=C(C#N)C1c1cccnc1 (stereo not drawn)	0	0	96.4*	-0.11	98.8*
COC(=O)/C=C1\S/C(=N/NC(=O)c2ccccc2)NC1=O	0.2	0.9	80.6*	-0.6	7.0

From PubChem BioAssay
